Assay results from PubChem BioAssay (EPA / NIEHS).
Activity calls are given as the source filed them. How the source made its calls: active means hit-call score of the fitted dose curve at least 0.9, where 1 is the maximum; inactive means score below 0.9.

Key:
[1] = read-out: Interleukin 17F (IL17F), IL17F (gene 112744); experiment: BSK_BT_xIL17F: BioMAP Diversity Plus: BT Assay for Interleukin 17F (IL17F) Biomarker Activity (AID 2284243); details: primary human B cells with PBMC
Summary of the method: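 Human PBMC co-cultured with B cells, compound exposure 24 h; secreted IL-17F quantified by Luminex xMAP, referenced to DMSO control. PBMC viability measured in parallel by Alamar Blue reduction.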

[2] = read-out: Actin alpha 1 (ACTA1), ACTA1 (gene 58); experiment: BSK_MyoF_ACTA1: BioMAP Diversity Plus: MyoF Assay for Actin alpha 1 (ACTA1) Biomarker Activity (AID 2284244); details: primary human lung fibroblasts
Summary of the method: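 Cells were exposed to chemical for 24 h before a-SMA levels were quantified by ELISA in human lung fibroblasts. Increases were fitted against DMSO as negative control; parallel SRB staining (0.1% after 10% TCA fixation, 560 nm) assessed cytotoxicity.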

[3] = read-out: Interleukin 2 (IL2), IL2 (gene 3558); experiment: BSK_BT_xIL2: BioMAP Diversity Plus: BT Assay for Interleukin 2 (IL2) Biomarker Activity (AID 2284245); details: primary human B cells with PBMC
Summary of the method: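 The BT system combines human B cells with peripheral blood mononuclear cells. Twenty-four hours after chemical dosing, secreted IL-2 was measured with xMAP bead technology, and responses were analyzed as increases over DMSO controls.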

[4] = read-out: Basic fibroblast growth factor (bFGF), FGF2 (gene 2247); experiment: BSK_MyoF_bFGF: BioMAP Diversity Plus: MyoF Assay for Basic fibroblast growth factor (bFGF) Biomarker Activity (AID 2284246); details: primary human lung fibroblasts
Summary of the method: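 Chemicals are added to human lung fibroblast cultures and incubated 24 h. bFGF is then measured by ELISA, while parallel cultures receive SRB staining for total protein as a cytotoxicity check. Data are fitted upward against DMSO.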

[5] = read-out: Collagen IV, COL4A1 (gene 1282); experiment: BSK_MyoF_CollagenIV: BioMAP Diversity Plus: MyoF Assay for Collagen IV Biomarker Activity (AID 2284247); details: primary human lung fibroblasts
Summary of the method: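 Human lung fibroblast system, 24 h chemical exposure. Endpoint: Collagen IV by ELISA, upward fit vs DMSO.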

[6] = read-out: Interleukin-8 (IL8), CXCL8 (gene 3576); experiment: BSK_MyoF_IL8: BioMAP Diversity Plus: MyoF Assay for Interleukin-8 (IL8) Biomarker Activity (AID 2284261); details: primary human lung fibroblasts
Summary of the method: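 Human lung fibroblast (MyoF system) cultures dosed for 24 h, then IL-8 measured by ELISA. Response taken relative to DMSO; parallel SRB total-protein staining for cytotoxicity.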

Decorin, DCN (gene 1634) = experiment: BSK_MyoF_Decorin: BioMAP Diversity Plus: MyoF Assay for Decorin Biomarker Activity (AID 2284265); details: primary human lung fibroblasts
Summary of the method: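 Human lung fibroblast cultures were dosed for 24 h, and decorin was then measured by ELISA. Parallel cultures were stained with sulforhodamine B for total protein as a cytotoxicity check. Gain of signal was fitted relative to DMSO.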

[7] = read-out: Monokine induced gamma interferon (MIG), CXCL9 (gene 4283); experiment: BSK_KF3CT_MIG: BioMAP Diversity Plus: KF3CT Assay for Monokine induced gamma interferon (MIG) Biomarker Activity (AID 2284248); details: primary human keratinocytes with fibroblasts
Summary of the method: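 Human keratinocyte–foreskin fibroblast co-culture; MIG measured by ELISA 24 h after chemical dosing, fitted upward versus DMSO. Cytotoxicity was assessed in parallel cultures by SRB total-protein staining read at 560 nm.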

[8] = read-out: Plasminogen activator inhibitor-1 (PAI1), SERPINE1 (gene 5054); experiment: BSK_KF3CT_PAI1: BioMAP Diversity Plus: KF3CT Assay for Plasminogen activator inhibitor-1 (PAI1) Biomarker Activity (AID 2284252); details: primary human keratinocytes with fibroblasts
Summary of the method: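 Cells (human keratinocytes co-cultured with foreskin fibroblasts) are exposed to test chemical for 24 h. PAI-1 is then measured by ELISA and analysed for signal gain against DMSO.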

[9] = read-out: Vascular cell adhesion molecule 1 (VCAM1), VCAM1 (gene 7412); experiment: BSK_BF4T_VCAM1: BioMAP Diversity Plus: BF4T Assay for Vascular cell adhesion molecule 1 (VCAM1) Biomarker Activity (AID 2284249); details: primary human bronchial epithelial cells with fibroblasts
Summary of the method: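 Cell-surface VCAM-1 quantified by ELISA after 24 h chemical exposure of human bronchial epithelial/dermal fibroblast co-cultures, with SRB staining in parallel wells for cytotoxicity; DMSO baseline, positive-direction fitting.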

[10] = read-out: Monocyte Chemoattractant Protein-1 (MCP1), CCL2 (gene 6347); experiment: BSK_IMphg_MCP1: BioMAP Diversity Plus: IMphg Assay for Monocyte Chemoattractant Protein-1 (MCP1) Biomarker Activity (AID 2284253); details: primary human endothelial cells with macrophages
Summary of the method: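 ELISA readout of MCP-1 at 24 hours in IMphg co-cultures of venular endothelial cells and macrophages, normalised to DMSO; parallel cultures stained with sulforhodamine B for overt cytotoxicity.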

[11] = read-out: Macrophage Inflammatory Protein-1 Alpha (MIP1a), CCL3 (gene 6348); experiment: BSK_IMphg_MIP1a: BioMAP Diversity Plus: IMphg Assay for Macrophage Inflammatory Protein-1 Alpha (MIP1a) Biomarker Activity (AID 2284255); details: primary human endothelial cells with macrophages
Summary of the method: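 MIP-1a protein levels were quantified by ELISA after 24 h treatment of human endothelial cell–macrophage co-cultures, compared with DMSO. Parallel cultures were fixed with TCA and stained with 0.1% SRB to gauge overt cytotoxicity.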

CD69, CD69 (gene 969) = experiment: BSK_IMphg_CD69: BioMAP Diversity Plus: IMphg Assay for CD69 Biomarker Activity (AID 2284257); details: primary human endothelial cells with macrophages
Summary of the method: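 Readout is ELISA for CD69 in primary human venular endothelial cell/macrophage co-culture, taken at 24 h post-dosing. SRB staining of parallel cultures gauged overt cytotoxicity; signal increase versus DMSO defined activity.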

[12] = read-out: Eotaxin 3, CCL26 (gene 10344); experiment: BSK_BF4T_Eotaxin3: BioMAP Diversity Plus: BF4T Assay for Eotaxin 3 Biomarker Activity (AID 2284258); details: primary human bronchial epithelial cells with fibroblasts
Summary of the method: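 ELISA measurement of Eotaxin-3 after 24 h chemical exposure in a bronchial epithelial/dermal fibroblast co-culture, with DMSO as baseline. Parallel SRB staining (0.1% SRB after 10% TCA fixation, 560 nm) flagged overt cytotoxicity.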

[13] = read-out: Monocyte Chemoattractant Protein-1 (MCP1), CCL2 (gene 6347); experiment: BSK_BF4T_MCP1: BioMAP Diversity Plus: BF4T Assay for Monocyte Chemoattractant Protein-1 (MCP1) Biomarker Activity (AID 2284259); details: primary human bronchial epithelial cells with fibroblasts
Summary of the method: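 MCP-1 ELISA readout taken 24 h after dosing in the BF4T system (bronchial epithelial cells plus dermal fibroblasts). Parallel SRB total-protein staining flagged cytotoxicity; DMSO served as baseline, positive fitting direction.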

[14] = read-out: Intercellular Adhesion Molecule 1 (ICAM1), ICAM1 (gene 3383); experiment: BSK_BF4T_ICAM1: BioMAP Diversity Plus: BF4T Assay for Intercellular Adhesion Molecule 1 (ICAM1) Biomarker Activity (AID 2284260); details: primary human bronchial epithelial cells with fibroblasts
Summary of the method: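 ICAM-1 levels measured by ELISA after 24 h chemical treatment of bronchial epithelial cell/dermal fibroblast co-cultures, read against DMSO baseline. Overt cytotoxicity checked in parallel cultures by sulforhodamine B staining.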

CD90, THY1 (gene 7070) = experiment: BSK_BF4T_CD90: BioMAP Diversity Plus: BF4T Assay for CD90 Biomarker Activity (AID 2284262); details: primary human bronchial epithelial cells with fibroblasts
Summary of the method: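 CD90 levels by ELISA after 24 h treatment of human bronchial epithelial cell/dermal fibroblast cultures, analysed versus DMSO. Overt cytotoxicity checked in parallel cultures by sulforhodamine B staining.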

[15] = read-out: Interleukin-8 (IL8), CXCL8 (gene 3576); experiment: BSK_BF4T_IL8: BioMAP Diversity Plus: BF4T Assay for Interleukin-8 (IL8) Biomarker Activity (AID 2284263); details: primary human bronchial epithelial cells with fibroblasts
Summary of the method: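 Human bronchial epithelial cells with dermal fibroblasts co-culture; IL-8 measured by ELISA 24 hours after dosing, fitted vs DMSO. Cytotoxicity tracked in parallel cultures by SRB total-protein staining.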

[16] = read-out: Interleukin-1 alpha (IL1a), IL1A (gene 3552); experiment: BSK_BF4T_IL1a: BioMAP Diversity Plus: BF4T Assay for Interleukin-1 alpha (IL1a) Biomarker Activity (AID 2284264); details: primary human bronchial epithelial cells with fibroblasts
Summary of the method: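 ELISA read-out of IL-1α from bronchial epithelial cell/dermal fibroblast co-cultures 24 h after compound addition. Increases scored against DMSO negative control. Cytotoxicity monitored by sulforhodamine B staining of parallel cultures.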

KRT18 (gene 3875) = experiment: BSK_BF4T_Keratin818: BioMAP Diversity Plus: BF4T Assay for Keratin 818 Biomarker Activity (AID 2284266); details: primary human bronchial epithelial cells with fibroblasts
Summary of the method: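 Keratin 8/18 levels quantified by ELISA after 24 h chemical treatment of bronchial epithelial cell/dermal fibroblast co-cultures, fitted in positive direction relative to DMSO. Parallel SRB staining tracks overt cytotoxicity.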

Measured: AC50

CC(=O)OCC=C(C)CCC=C(C)CCC=C(C)C
inactive: [2] | [4] | [5] | [6] | Decorin, DCN (gene 1634)
active: [1] 30.3 µM | [3] 36.4 µM

CC(C)CCCC(C)(C)O
inactive: [7] | [8]

CCn1cc(C(=O)O)c(=O)c2ccc(C)nc21
inactive: [7] | [8]

O=C1OC2(c3ccc(O)cc3Oc3cc(O)ccc32)c2ccccc21
inactive: [1] | [2] | [3] | [4] | [5] | [6] | Decorin, DCN (gene 1634)

C=C1CC/C=C(\C)CC[C@@H]2[C@@H]1CC2(C)C
active: [2] 14.9 µM | [4] 34.7 µM | [5] 23.8 µM | Decorin, DCN (gene 1634) 31 µM
inactive: [1] | [3] | [6]

CC(C)(CO)CO
inactive: [7] | [8]

Nc1ccc(N)c([N+](=O)[O-])c1
inactive: [1] | [2] | [3] | [4] | [5] | [6] | Decorin, DCN (gene 1634)

CC1(C)[C@H](C=C(Cl)Cl)[C@H]1C(=O)OCc1cccc(Oc2ccccc2)c1
inactive: [1] | [2] | [3] | [4] | [5] | [6] | Decorin, DCN (gene 1634)

C=C(C)C(=O)OCCC(F)(F)C(F)(F)C(F)(F)C(F)(F)C(F)(F)C(F)(F)C(F)(F)C(F)(F)F
inactive: all assays above

NC(=O)c1c(Cl)cccc1Cl
inactive: [1] | [2] | [3] | [4] | [5] | [6] | Decorin, DCN (gene 1634)
